# Reference: PubChem BioAssay
# Calls of active or inactive are those of the source. Unless noted, no stated cut-off is given here; in the data, active means inhibition above about 30%; inactive means the rest.
# Experiment: 384-well plate pilot, post-Golgi transport modulator project, inhibition of yeast transport mutant growth (AID 636; in the data active means inhibition above about 31%)
# Conditions: absorbance 615 nm, about 18 h, stronger effect = higher value
row,SMILES,inhibition
1,CC[C@H](C)C(=O)O[C@H]1C[C@@H](C)C=C2C=C[C@H](C)[C@H](CC[C@@H]3C[C@@H](O)CC(=O)O3)[C@H]21,-1.82% (inactive)
2,COc1cccc(-c2cc(C(=O)Nc3c(C)nn(Cc4ccccc4)c3C)no2)c1,-5.81% (inactive)
3,CCn1c(SCC(=O)NC)nnc1C(C)C,-7.3% (inactive)
4,Cn1c(=O)c2c(nc(NCCCO)n2Cc2cccc(Br)c2)n(C)c1=O,-5.73% (inactive)
5,COc1cc(NC(=O)CSCc2cnn(-c3ccccc3)c2-n2cccc2)cc(OC)c1,-4.46% (inactive)
6,COc1ccc(-n2ncc3c(NCc4ccc5c(c4)OCO5)ncnc32)cc1,-3.55% (inactive)
7,CCN(CC(=O)Nc1ccc2c(c1)CCC2)Cc1nc2ccccc2c(=O)[nH]1,-2.6% (inactive)
8,COc1ccccc1OCCOCCn1cnc2ccccc2c1=O,-5.75% (inactive)
9,Cc1cn2c(-c3ccncc3)nnc2s1,-1.23% (inactive)
10,c1ccc2c(SCc3cn4cccnc4n3)ncnc2c1,-4.8% (inactive)
11,Cc1cnc(NC(=O)CSc2nnc(-c3ccccc3)n2Cc2ccccc2)s1,0.55% (inactive)
12,C=CCN1C(=O)CS/C1=C(\C#N)S(=O)(=O)c1ccc(C)cc1,-5.62% (inactive)
13,Cc1cc(C)n2nc(SCC(=O)N(C)Cc3ccccc3)nc2n1,-6.85% (inactive)
14,COc1ccc2nc(S(=O)Cc3ncc(C)c(OC)c3C)[nH]c2c1 (configuration not stated),-1.69% (inactive)
15,O=C(O)c1cccc(COCC(F)(F)C(F)F)c1,-0.41% (inactive)
16,Cc1ccc(S(=O)(=O)N2CCN(C(=O)N3CCOCC3)C2C)cc1 (configuration not stated),-8.08% (inactive)
17,CCOc1ccc(NC(=O)CC2NCCNC2=O)cc1 (configuration not stated),-5.95% (inactive)

# Experiment: growth suppression of yeast trafficking mutant, preliminary HTS, modulators of trafficking downstream of Golgi apparatus project, 1536-format plate, OD 615 nm (AID 637)
# Conditions: yeast transport mutant growth, absorbance 615 nm, 18 h; stronger effect = higher value
row,SMILES,inhibition
1,Cc1cccc2c(=O)oc(-c3ccc4c(c3)C(=O)N(CC3CCCO3)C4=O)nc12 (configuration not stated),6.77% (inactive)
2,CC(=O)NC(C)C(=O)OCc1ccc(Cl)cc1Cl (configuration not stated),-1.27% (inactive)
3,CC1CCCC(C)N1C(=O)CSc1nnc(-c2cccs2)o1 (configuration not stated),-3.09% (inactive)
4,CC(C)N(C(=O)N1CCC(c2nc(-c3ccncc3)no2)CC1)C(C)C,-5.64% (inactive)
5,COc1ccccc1NC(=O)N(Cc1ccco1)Cc1cc2cccc(C)c2[nH]c1=O,-1.45% (inactive)
6,NC(CO)C(=O)NNCc1ccc(O)c(O)c1O (configuration not stated),-2.67% (inactive)
7,Cc1csc(NC(=O)Nc2cccc(Cl)c2)n1,-1.09% (inactive)
8,CCCCOc1ccccc1C1C(C(N)=O)=C(C)Nc2nnnn21 (configuration not stated),0.82% (inactive)
9,CC(C)Oc1cc2oc(=O)c3c(c2cc1Cl)CCC3,0.97% (inactive)
10,Cc1cccc(C)c1OCC(=O)Nc1cccc(NC(=O)c2ccco2)c1,-0.16% (inactive)
11,CCOC(=O)c1cnc2c(OC)cccc2c1N1CCN(c2ccc(OC)cc2)CC1,0.63% (inactive)
12,CC(C)CCNC(=O)C(C)N(Cc1ccc(F)cc1)C(=O)c1ccc(CN2CCCCC2)o1 (configuration not stated),-2.91% (inactive)
13,CCn1nc(C(=O)O)c(=O)c2cc3c(cc21)OCO3,1.83% (inactive)
14,CC(=O)O[C@H]1C[C@@H]2CC[C@@H]3[C@H](CC[C@@]4(C)[C@H]3C[C@H]([N+]3(C)CCCCC3)[C@@H]4OC(C)=O)[C@@]2(C)C[C@@H]1[N+]1(C)CCCCC1,12.7% (inactive)
15,COc1ccc(S(=O)(=O)Nc2cccc(C)n2)c2ccccc12,4.43% (inactive)
16,COC(=O)[C@H](C)NC(=O)Nc1cccc(C(F)(F)F)c1,30% (active)
17,Cc1cc2c(c(=O)n1C)C(Cc1ccccc1)C(C#N)=C(N)O2 (configuration not stated),2.55% (inactive)
18,Cn1c(-c2ccc(F)cc2)cnc1SCC(=O)Nc1ccccc1N1CCOCC1,-4.55% (inactive)
19,CCCNC(=O)NC1C(NC(=O)NCCC)N(C)C(=O)N1C (configuration not stated),-0.49% (inactive)
20,C=CCN(CC=C)C(=O)Nc1cc(Cl)ccc1OC,-3.27% (inactive)

row,SMILES,inhibition
1,COc1cccc(NC(=O)C2CCCN2C(=O)Nc2cccc(F)c2)c1 (configuration not stated),-3.06% (inactive)
2,Nc1nc(-c2ccc(Br)s2)c(Br)s1,-0.16% (inactive)
3,COc1ccc(CCNC(=O)CCN2C(=O)C3CC=CCC3C2=O)cc1OC (configuration not stated),-1.97% (inactive)
4,CC[C@H](C)C(=O)O[C@H]1C[C@@H](C)C=C2C=C[C@H](C)[C@H](CC[C@@H]3C[C@@H](O)CC(=O)O3)[C@H]21,2.83% (inactive)
5,COc1cccc(-c2cc(C(=O)Nc3c(C)nn(Cc4ccccc4)c3C)no2)c1,-7.33% (inactive)
6,CCn1c(SCC(=O)NC)nnc1C(C)C,-4.91% (inactive)
7,Cn1c(=O)c2c(nc(NCCCO)n2Cc2cccc(Br)c2)n(C)c1=O,3.64% (inactive)
8,COc1cc(NC(=O)CSCc2cnn(-c3ccccc3)c2-n2cccc2)cc(OC)c1,-4.18% (inactive)
9,COc1ccc(-n2ncc3c(NCc4ccc5c(c4)OCO5)ncnc32)cc1,3.71% (inactive)
10,CCN(CC(=O)Nc1ccc2c(c1)CCC2)Cc1nc2ccccc2c(=O)[nH]1,4.73% (inactive)
11,COc1ccccc1OCCOCCn1cnc2ccccc2c1=O,0.97% (inactive)
12,Cc1cn2c(-c3ccncc3)nnc2s1,3.55% (inactive)
13,c1ccc2c(SCc3cn4cccnc4n3)ncnc2c1,-3.82% (inactive)
14,Cc1cnc(NC(=O)CSc2nnc(-c3ccccc3)n2Cc2ccccc2)s1,13.3% (inactive)
15,C=CCN1C(=O)CS/C1=C(\C#N)S(=O)(=O)c1ccc(C)cc1,-1.45% (inactive)
16,Cc1cc(C)n2nc(SCC(=O)N(C)Cc3ccccc3)nc2n1,1.82% (inactive)
17,COc1ccc2nc(S(=O)Cc3ncc(C)c(OC)c3C)[nH]c2c1 (configuration not stated),-2.5% (inactive)
18,O=C(O)c1cccc(COCC(F)(F)C(F)F)c1,-3.87% (inactive)
19,Cc1ccc(S(=O)(=O)N2CCN(C(=O)N3CCOCC3)C2C)cc1 (configuration not stated),-2.18% (inactive)
20,CCOc1ccc(NC(=O)CC2NCCNC2=O)cc1 (configuration not stated),-2.36% (inactive)
